Consider 21 molecules from PubChem BioAssay (NCI).

The nature of experiment [1]: NCI Yeast Anticancer Drug Screen. Data for the rad50 strain (AID 155).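 Further: 0% = growth of vehicle-only cultures of the same strain.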 As to conditions: S. cerevisiae rad50 strain growth inhibition; at 50.0 µM; stronger effect = higher value. A digest of the protocol:
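Genetically altered yeast (DNA repair pathway); compound treatment; growth inhibition vs vehicle ctrl.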

Experiment [2] in a line: NCI Yeast Anticancer Drug Screen. Data for the mec2-1 strain (AID 157). The note with it: S. cerevisiae mec2-1 strain, at 50.0 µM, stronger effect = higher value. Summed up:
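Readout is yeast growth inhibition, normalised to vehicle-treated controls, in the mec2-1 strain exposed to compound.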

The nature of experiment [3]: NCI Yeast Anticancer Drug Screen. Data for the sgs1 mgt1 strain (AID 161).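 Further: 0% = growth of cultures given vehicle only.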 The note with it: S. cerevisiae sgs1 mgt1 strain, at 50.0 µM, stronger effect = higher value. A digest of the protocol:
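This yeast growth screen uses a strain with defined DNA-repair lesions; compound-treated growth is compared with vehicle-treated growth.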

Experiment [4] can be described thus: NCI Yeast Anticancer Drug Screen. Data for the cln2 rad14 strain (AID 165).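 Further: 0% = growth equal to vehicle treated cultures.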 As to conditions: S. cerevisiae cln2 rad14 strain, at 50.0 µM, stronger effect = higher value. Summed up: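 Relative to vehicle controls, growth inhibition of compound-treated cln2 rad14 yeast was recorded.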
Experiment [5] in a line: NCI Yeast Anticancer Drug Screen. Data for the bub3 strain (AID 167). The note with it: S. cerevisiae bub3 mutant strain, at 50.0 µM, stronger effect = higher value. A digest of the protocol: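 Yeast carrying a defined mutation is treated with each compound, and growth is compared with that of vehicle-exposed cells to give inhibition.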
A short description of experiment [6]: NCI Yeast Anticancer Drug Screen. Data for the mlh1 rad18 strain (AID 175). The note with it: S. cerevisiae mlh1 rad18 strain growth inhibition; at 50.0 µM; stronger effect = higher value. Summed up: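 Test agents were incubated with a yeast strain of defined genotype (DNA damage repair defect). Inhibition of growth was derived by comparison with vehicle-exposed cultures.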

This is part of a sample that, as a whole, favours compounds with a hit. Of some 79,000 tested, about 15% had one in any assay. A number with no mark means an inactive call. Active and inactive are the calls of the source. No stated cut-off is given here; in the data, active means growth inhibition above about 70%; inactive means the rest.

Turning to `O=C1c2cccnc2-c2nccc3c2c1nc1ccccc13`, the growth inhibition in experiment [1] was 90.3% (active); in experiment [2], 92.8% (active); in experiment [3], 91% (active); in experiment [4], 91.4% (active); in experiment [5], 91.5% (active); in experiment [6], 90.7% (active).

In the case of `OCc1c(CO)c(Br)c2ccccc2c1Br`, the growth inhibition in experiment [1] was 11.8%; in experiment [2], 3.75%; in experiment [3], 35%; in experiment [4] it was -6.45%; in experiment [5], 4.9%; in experiment [6], -6.2%.

With `CC(C)NCCN`, the growth inhibition in experiment [1] is 17.4%; in experiment [2], 0.3%; in experiment [3], 18.8%; in experiment [4], 11.3%; in experiment [5], 12.7%; in experiment [6], 23.4%.

On to `O=[N+]([O-])c1ccc(O)c(C=NCCCN=Cc2cc([N+](=O)[O-])ccc2O)c1`, for which the growth inhibition in experiment [1] is 0.7%; in experiment [2] it was 7.95%; in experiment [3] it was -5%; in experiment [4], -6.95%; in experiment [5], 9%; in experiment [6], -11.3%.

As for `CCCCCc1cc(C(=O)NN)c2ccccc2n1`, the growth inhibition in experiment [1] is -29.7%; in experiment [2] it was -25%; in experiment [3] it was -12.6%; in experiment [4] it was -15.8%; in experiment [5], 33.1%; in experiment [6] it was -12.8%.

As to `O=C(NCCCCCCNC(=O)Nc1cccc2ccccc12)Nc1cccc2ccccc12`, the growth inhibition in experiment [1] was -13.9%; in experiment [2], -14.4%; in experiment [3], 7.05%; in experiment [4], -7.75%; in experiment [5] it was -2.3%; in experiment [6] it was -13.6%.

Take `COc1cc2c(cc1OC)C(c1ccccc1)OCC2` (stereo unspecified): the growth inhibition in experiment [1] was -8.25%; in experiment [2], 9.65%; in experiment [3] it was 6.8%; in experiment [4], -46.1%; in experiment [5], -2.6%; in experiment [6], -2.05%.

Consider `Cc1ccc(S(=O)(=O)N2CC(CCl)N(S(=O)(=O)c3ccc(C)cc3)CC2CCl)cc1` (stereo unspecified), for which the growth inhibition in experiment [1] was 28.5%; in experiment [2], 7.45%; in experiment [3] it was 20.6%; in experiment [4], 10.4%; in experiment [5], 4.35%; in experiment [6], 20.9%.

Consider `CC(SC(=S)N1CCOCC1)C(=O)O` (stereo unspecified), for which the growth inhibition in experiment [1] was 2.65%; in experiment [2] it was -6.8%; in experiment [3] it was -1.6%; in experiment [4], -4.8%; in experiment [5] it was -6.05%; in experiment [6], -7.6%.

Consider `COc1ccc2c(c1)C1(C)CCCC(C)(C(N)=O)C1CC2` (stereo unspecified), for which the growth inhibition was 0.1% in experiment [1]; -15.8% in experiment [2]; -8.05% in experiment [3]; 8.95% in experiment [4]; -12.2% in experiment [5]; -24.7% in experiment [6].

Regarding `COc1ccc(CC#N)c(OCc2ccccc2)c1`, the growth inhibition in experiment [1] was 2.35%; in experiment [2] it was 8.3%; in experiment [3], -10.2%; in experiment [4], 3.55%; in experiment [5] it was 1.8%; in experiment [6] it was -17.5%.

As to `CCOc1ccccc1N=Nc1c(C)nc(N)nc1OCC`, the growth inhibition in experiment [1] is 6.65%; in experiment [2], 6.65%; in experiment [3], 6.55%; in experiment [4] it was -30.1%; in experiment [5], 4%; in experiment [6], 14.9%.

Turning to `O=C(CCCCCCC(=O)ON1C(=O)CCC1=O)ON1C(=O)CCC1=O`, the growth inhibition in experiment [1] was -16.9%; in experiment [2], -3.55%; in experiment [3] it was -16.8%; in experiment [4], 13.8%; in experiment [5], -24.4%; in experiment [6] it was -4.1%.

On to `Brc1ccc[n+](CCc2ccccc2)c1`, for which the growth inhibition was -2.7% in experiment [1]; 15.1% in experiment [2]; -6.7% in experiment [3]; 7.75% in experiment [4]; 5.7% in experiment [5]; 9.5% in experiment [6].

Consider `CC(=O)c1nc2ccccc2n1CC(=O)c1ccc(Cl)cc1`, for which the growth inhibition in experiment [1] was -9.25%; in experiment [2], 11.3%; in experiment [3], 18.9%; in experiment [4], 12.6%; in experiment [5], 43.7%; in experiment [6] it was -3.55%.

`CC1(C)C=C(C(Cl)c2ccccc2)C(=O)c2ccccc21` (stereo unspecified): the growth inhibition was -1% in experiment [1]; 6.6% in experiment [2]; 0% in experiment [3]; -4.6% in experiment [4]; -3.7% in experiment [5]; -7.15% in experiment [6].

Regarding `CC(=O)CC(=O)NCCNC(=O)CC(C)=O`, the growth inhibition in experiment [1] is -4.55%; in experiment [2], -11.6%; in experiment [3] it was 10.3%; in experiment [4], 6.4%; in experiment [5], -4.55%; in experiment [6] it was 8.85%.

On to `O=c1c(-c2ccc3c(c2)OCO3)coc2cc(O)ccc12`, for which the growth inhibition is -2.9% in experiment [1]; -0.85% in experiment [2]; 18.9% in experiment [3]; 13.7% in experiment [4]; 11.6% in experiment [5]; 23.1% in experiment [6].

With `COC(=O)N1CCC(Sc2ccccc2)C2(CCSc3ccccc3)CCC=C12` (stereo unspecified), the growth inhibition is -2.2% in experiment [1]; -2.95% in experiment [2]; 5% in experiment [3]; -28.1% in experiment [4]; -27.6% in experiment [5]; -12.6% in experiment [6].

With `CSc1nc(NC2OC(COC(C)=O)C(OC(C)=O)C(OC(C)=O)C2OC(C)=O)c(C(=O)CCl)c(=O)n1C` (stereo unspecified), the growth inhibition in experiment [1] was 6.8%; in experiment [2], 15.9%; in experiment [3], 3.15%; in experiment [4] it was 5.8%; in experiment [5] it was 5.1%; in experiment [6] it was 24.5%.

Regarding `O=C1c2ccccc2C(=O)C2C1C(c1ccccc1)N(c1ccccc1)C2c1ccccc1` (stereo unspecified), the growth inhibition in experiment [1] was -16.4%; in experiment [2], -1.55%; in experiment [3] it was -7.1%; in experiment [4], 5.75%; in experiment [5], 2.65%; in experiment [6] it was -3.1%.
